Structures are written as SMILES. The campaign covered roughly 360,000 compounds. About 2,100 (0.58%) were called active. Many of the other results were omitted from the sample, so actives are more common in it than they were. A number with no mark means an inactive call.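 Rule for the calls: active = inhibition at 20 µM, scaled to each plate's controls, above about 33% (limit read from the data); inactive = the rest.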

The target of the experiment is 26S proteasome non-ATPase regulatory subunit 14 (Homo sapiens) (UniProt O00487). Kind of experiment: Rpn11 (PSMD14) deubiquitinase inhibitors, primary screen, biochemical, fluorescence polarization, uHTS (AID 588493). The conditions noted are these: human 26S proteasome, Ub4-pepOG fluorescence polarization; at 20 µM; active compounds read high; 20S core pre-blocked with epoxomicin.
Sequence of 26S proteasome non-ATPase regulatory subunit 14 (Homo sapiens) (O00487 whole entry, looked up): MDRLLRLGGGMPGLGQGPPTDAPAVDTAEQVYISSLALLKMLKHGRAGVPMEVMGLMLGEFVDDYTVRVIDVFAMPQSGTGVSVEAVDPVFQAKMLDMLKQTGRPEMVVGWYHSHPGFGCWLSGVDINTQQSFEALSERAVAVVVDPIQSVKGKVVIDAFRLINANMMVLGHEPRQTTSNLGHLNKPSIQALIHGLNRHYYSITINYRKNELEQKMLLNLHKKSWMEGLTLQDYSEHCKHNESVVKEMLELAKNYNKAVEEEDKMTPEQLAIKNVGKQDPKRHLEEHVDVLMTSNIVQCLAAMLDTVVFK
Consider `CC(C)Oc1ccc(S(=O)(=O)N2CCOCC2)cc1NC(=O)C1CCCC1`, for which the inhibition is 2.4%.
On to `Cc1cccc(OCC(=O)NCCNC(=O)c2cccnc2)c1`, for which the inhibition is 2.9%.
As for `CCC(=O)N1CCC(C(N)=O)(N2CCCCC2)CC1`, the inhibition was -4.7%.
Consider `CC(C)CC1C(=O)N(Cc2cn(Cc3ccco3)nn2)CCS(=O)(=O)N1Cc1ccc(-c2ccc(Cl)c(Cl)c2)cc1` (configuration not stated), for which the inhibition is 59.9% (active).
In the case of `Cn1cnnc1SCC(=O)Nc1ccc(N2CCOCC2)cc1`, the inhibition is 7.5%.
`CN(C)CCn1c2c(c(SCC(=O)Nc3ccccc3C(F)(F)F)nc1=O)CCCC2`: the inhibition was -0.6%.
As to `CCOc1cc(/C=C2\SC(N3CCCCC3)=NC2=O)ccc1O`, the inhibition was 46.9% (active).
As to `COc1ccc(-n2c(SCC(=O)Nc3sc4c(c3C#N)CCCC4)nnc2-c2ccc(O)cc2)cc1`, the inhibition is 59.6% (active).
As to `CCc1ccc2[nH]c(=O)c(Cc3ccccc3)c(O)c2c1`, the inhibition is -4.6%.
For `Cc1csc(=O)n1CCC(=O)OCC(=O)Nc1ccc(N2CCOCC2)cc1` the value was -1.7%.
For the molecule `CCN(CC)S(=O)(=O)c1ccc2nc(CSc3nnnn3-c3ccc(O)cc3)[nH]c2c1`, the inhibition was 0.9%.
Consider `CC(C)Cn1c(CCC(=O)O)ccc1-c1cccs1`, for which the inhibition was 39.7% (active).
As for `COc1ccc(NC(=O)CNC(=O)Cn2ccc3ccccc3c2=O)c(OC)c1`, the inhibition is -3.8%.
On to `Cc1c(N=Nc2ccc(N(C)C)cc2)c(=O)n(-c2ccccc2)n1C`, for which the inhibition is 67.4% (active).
With `CCC(C)C(CO)NC(=O)/C=C/[C@H]1O[C@@H](n2cnc3c(NC(=O)c4ccccc4)ncnc32)[C@H](O)[C@@H]1O` (some centres not stated), the inhibition was -5.5%.
On to `C#CCNc1nc(C(C)C)nc2c1nnn2Cc1ccccc1F`, for which the inhibition is -3.7%.
Regarding `Cc1ccc(C(=O)N2CCCC2)c(F)c1F`, the inhibition was -4.7%.
For `COc1ccc(S(=O)(=O)N(C)C[C@H]2OCc3cnnn3CCCC(=O)N([C@H](C)CO)C[C@H]2C)cc1`, the inhibition is -6.2%.
For `O=C(Nc1ccc(N2CCN(C(=O)C3CC3)CC2)cc1)c1cccs1` the value was 0.2%; for `Nc1nonc1-n1nnc(C(=O)N/N=C/c2cc(Br)ccc2O)c1CSC1=NCCS1`, 43.6% (active).
Regarding `CC1(C)C(C=C(Cl)Cl)C1C(=O)N(Cc1ccc(Cl)cc1)C1CCS(=O)(=O)C1` (configuration not stated), the inhibition is -6.8%.
Turning to `CC(=O)Oc1cc2c(C(=O)NCCN3CCOCC3)c(C)oc2c2ccccc12`, the inhibition was -0.1%.
For `COc1ccc(NC(=O)c2ccco2)cc1NC(=O)c1ccc(C#N)cc1F` the value was -5.8%; for `Cc1cc[n+](-c2[nH]c(=O)sc2/C=N/NC(=O)c2ccccc2[O-])cc1C`, -29.4%; for `CCCOc1ccc(Cn2c(O)cc(=O)[nH]c2=O)cc1`, 65.3% (active).
Consider `O=C(NCc1ccccc1)[C@H]1C[C@@H]1[C@H](NP(=O)(c1ccccc1)c1ccccc1)c1ccccc1`, for which the inhibition is 9.5%.
For `O=C(NCc1ccc(Cl)cc1)C1CCN(S(=O)(=O)c2cccs2)CC1` the value was 4.3%; for `CC(C)c1c(C(=O)N/N=C/c2ccccc2C(=O)O)nnn1-c1nonc1N`, -1.4%.
Consider `CC(=O)N1c2ccccc2N(Cc2ccc([N+](=O)[O-])cc2)C(=O)C1(C)C`, for which the inhibition is -1.8%.
On to `COc1cccc(/C=N/NC(=O)c2[nH]nc3c2CCc2ccccc2-3)c1O`, for which the inhibition is 52.1% (active).
Consider `COCCCNC(=S)N1CCN(c2nc(-c3cccc(OC)c3)cs2)CC1`, for which the inhibition was 5.4%.
Consider `N#Cc1ccc(-c2ccc3nccn3c2)cc1`, for which the inhibition was 1.6%.
In the case of `CCn1c(/C=N/NC(=O)c2ccc(OC)cc2)nc2ccccc21`, the inhibition was -5.8%.
For `O=[N+]([O-])c1cc(S(=O)(=O)Nc2cccc(Cl)c2)ccc1N=Nc1c(O)[nH]c2ccccc12`, the inhibition is -18%.
For `CCCCC(C(=O)NC(C)(C)C)N(Cc1ccccc1)C(=O)c1snc(C(N)=O)c1N` (configuration not stated) the value was -1.4%; for `CCn1c(-c2cc(OC)ccc2OC)csc1=Nc1c(C)n(C)n(-c2ccccc2)c1=O`, 1.2%; for `CCc1ccc(NC(=O)CS(=O)CC(=O)N2CCN(c3ccccc3F)CC2)cc1` (configuration not stated), 0.4%.
For `CC(=O)c1ccc(NC(=S)N(Cc2ccccc2)C(C)C2CC2)cc1` (configuration not stated), the inhibition was 8.8%.
For `Cc1cccc(OCCC(=O)Nc2cc(S(=O)(=O)N3CCCCC3)ccc2N2CCOCC2)c1`, the inhibition is 2%.
Consider `Cc1nc(N)sc1N=Nc1c(C)n(C)n(-c2ccccc2)c1=O`, for which the inhibition is 8.3%.
Regarding `CCn1cc(C(=O)OCC(=O)Nc2cccc(C)c2)c(=O)c2ccc(C)nc21`, the inhibition was -1.5%.
As for `O=C(NCc1ccco1)C1CCCN(S(=O)(=O)c2cnc[nH]2)C1` (configuration not stated), the inhibition was -5.5%.
On to `CCC(C)Sc1nc(C)nc2c1c(=O)n(C)c(=O)n2C` (configuration not stated), for which the inhibition was 2%.
With `Cc1cc(C)c2cc(CN(Cc3cccs3)Cc3nnnn3CC3CCCO3)c(=O)[nH]c2c1` (configuration not stated), the inhibition was -19.3%.
As for `CSc1ccccc1NC(=O)C(C)N1C(=O)c2ccccc2S1(=O)=O` (configuration not stated), the inhibition was -7.1%.
With `O=C(NCc1ccco1)C1CCCN(S(=O)(=O)c2ccccc2)C1` (configuration not stated), the inhibition was -4.7%.
On to `N#C/C=C1\Sc2ccccc2C(=O)N1CC(=O)N1CCN(S(=O)(=O)c2ccccc2)CC1`, for which the inhibition was 5.4%.
For `CCNC(=O)C1(C)CCCN(Cc2noc(-c3ccccc3OC)n2)C1` (configuration not stated) the value was 2.1%; for `CC1(c2ccccc2)NC(=O)N(CC(=O)N2CC(=O)Nc3ccccc32)C1=O` (configuration not stated), -0.8%.
Regarding `COc1ccc(C2CC(c3ccccc3)=NN2C(=O)c2ccc(Cl)c([N+](=O)[O-])c2)cc1` (configuration not stated), the inhibition was -5%.
Turning to `CCOc1ccc(C(=O)Nc2ccc(S(=O)(=O)NCC3CCCO3)cc2)cc1OCC` (configuration not stated), the inhibition was -3.2%.
As to `O=P(c1ccc2c(c1)OCCO2)(N1CCOCC1)N1CCOCC1`, the inhibition is 2.8%.
In the case of `Cc1ccc(NC(=O)CN(C)Cc2ccc(F)cc2)c([N+](=O)[O-])c1`, the inhibition is -8.1%.
For `CCN(CC)C(=O)CSc1nc2ccccc2n1CC(=O)N1CCN(c2ccccc2OC)CC1` the value was 34.8% (active); for `O=C1c2ccccc2S(=O)(=O)c2cc(N3CCN(c4ccccn4)CC3)ccc21`, 40.2%; for `O=C(Nc1cccc(Cl)c1)c1cc(S(=O)(=O)N2CCCCC2)c[nH]1`, 3.9%.
In the case of `CCCC[C@H]1COCCS(=O)(=O)N1Cc1cccc(Cl)c1`, the inhibition is 7.9%.
For the molecule `N#Cc1ccc(C(=O)Nc2cccc3cccnc23)c(F)c1`, the inhibition was 102% (active).
`COc1ccc(NC(=O)Cn2nnc(C(=O)NCCc3ccc(OC)c(OC)c3)c2N)cc1`: the inhibition was 7%.
For `NC(N)=N/N=C/c1ccc(OCc2ccc(Cl)cc2Cl)cc1`, the inhibition is 51.4% (active).
In the case of `COc1ccc(Cl)cc1NC(=O)CCS(=O)(=O)c1ccc(Br)cc1`, the inhibition is 80.4% (active).
Turning to `CCCn1nc(C(=O)NNC(=O)CSCC(=O)Nc2cc(C)on2)c2ccccc2c1=O`, the inhibition was 2.6%.
As for `N#CCC(=O)Nc1ccc(C(=O)OCC(=O)Nc2sc3c(c2C#N)CCCC3)cc1`, the inhibition was 39.6%.
Regarding `COc1ccccc1-c1n[nH]c2c1[C@H](C)CC[C@H]2C(C)C`, the inhibition is 0.4%.
In the case of `COc1ccc(NC(=O)c2cn(-c3ccccc3)nc2SC)cc1`, the inhibition is 4.3%.
Regarding `Cc1ccc(Nc2nc(Cl)c(C=O)s2)cc1`, the inhibition was 108% (active).
As for `O=C(COCc1cc(-c2ccc3c(c2)OCO3)on1)N1CCN(c2cccc(Cl)c2)CC1`, the inhibition is 6.1%.
For the molecule `CC(=O)n1cc([C@H]2C=C(C(=O)N3CCOCC3)O[C@@H](OCc3ccc(CO)cc3)C2)c2ccccc21`, the inhibition was 3.9%.
For `COc1cc(CN(C)Cc2nc3cc(C(F)(F)F)ccc3c(=O)[nH]2)ccc1OC(F)F` the value was 5%; for `CC(C)Oc1ccc(/C=C(\NC(=O)/C=C/c2ccco2)C(=O)NCCc2nc3ccccc3[nH]2)cc1`, 53.9% (active); for `CC(C)S(=O)(=O)c1csc(NC(=O)Nc2ccc(Cl)cc2)c1Cl`, 1.6%.
Consider `Cc1cc(/C=C2/SC(=O)N(CC(=O)N3CCCC3)C2=O)ccc1N1CCOCC1`, for which the inhibition was 59.6% (active).
For `Cc1cccc(C(=O)N2CCC(c3nc4ccccc4s3)CC2)c1`, the inhibition is -7.6%.
For `O=C(CCS(=O)(=O)c1cccc2nonc12)NCCc1ccccc1Cl` the value was 179% (active).
For `COc1cccc(C2CC(c3ccccc3)=NN2S(=O)(=O)c2ccccc2)c1OC` (configuration not stated) the value was 1.8%; for `O=C(O)c1ccc(NN=CC2=C(N3CCOCC3)/C(=C/c3ccccc3)CC2)cc1`, 51.4% (active); for `COc1ccc(-c2ccnc(SCC(=O)N3CCOCC3)n2)cc1`, -4%.
As for `CCCc1cc(=O)[nH]c(SCC(=O)Nc2sc3c(c2C#N)CCCC3)n1`, the inhibition was 2%.
Consider `Cc1ccc(S(=O)(=O)N2CCCC2C(=O)OCc2nc3sc(C)c(C)c3c(=O)[nH]2)cc1` (configuration not stated), for which the inhibition is -0.8%.
In the case of `COCc1c(C(=O)N/N=C\c2cccnc2)nnn1-c1nonc1N`, the inhibition is -1.2%.
For `COc1ccc(NC(=S)N2CCC(NC(=O)c3cccc(F)c3)CC2)cc1` the value was 6.4%.
Regarding `CCOC(=O)c1ccc2c(c1)nc(SCC(=O)NC(C)C)n2CC`, the inhibition was -1.6%.
Regarding `COc1ccc(OC(C)C(=O)Nc2cccnc2)cc1` (configuration not stated), the inhibition was -6%.
On to `O=C(CSc1ccc2nnc(-c3ccccc3)n2n1)N1CCCc2ccccc21`, for which the inhibition was 39.2%.
With `Cc1c(NC(=O)CSc2cccc3cccnc23)c(=O)n(-c2ccccc2)n1C`, the inhibition is 48.6% (active).
As to `O=C(Nc1ccc(OCCO)cc1)c1csc([C@H]2C[C@H](O)[C@@H](CO)O2)n1`, the inhibition was 0.7%.
For `O=C(OCC(=O)N1CCOCC1)c1ccc(N2CCOCC2)c([N+](=O)[O-])c1` the value was 1.7%; for `COc1cc(/C=C2/SC(=S)N(Cc3ccccc3)C2=O)cc(OC)c1O`, 49.6% (active); for `Cc1cc2cc(CNC(=O)c3cccs3)ccc2[nH]1`, 3.4%.
For `COC(=O)CCSc1cc([N+](=O)[O-])cc2c1c(C1OCCS1)nn2-c1ccccc1` (configuration not stated) the value was 14%.
As for `Cc1ccc(N=Cc2c(O)n(-c3nccs3)c(=O)c3ccccc23)c(C)c1`, the inhibition is -26.4%.
Regarding `O=C1C=C(c2cccc(Cl)c2O)C[C@@H](c2ccc(F)cc2)C1`, the inhibition is -0.6%.

The term inhibition denotes the change of the read-out against control, counted positive when it falls.

For the origin of these results see PubChem BioAssay AID588493 (Sanford-Burnham Center for Chemical Genomics, 2011).
